This is one part of a sample in which hits are shown more often than they occur.
mHTT CaM bind: inhibitors of human mutant huntingtin-calmodulin interaction. P42858. AlphaScreen His-mHTT/GST-CaM binding, luminescence. inhibition, % at 15 µM. actives 3.6% (n = 190,000);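 also: 0% = both proteins with DMSO and 100% = one protein alone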
Pf apPOL inh: Pf-apPOL DNA polymerase inhibition; Recombinant Pf-apPOL, molecular beacon fluorescence, 1.5 h; actives 0.25% (n = 210,000); inhibition, % at 10 µM; AID 1794808
* = called active by the depositor; x = not tested or not shown; ! = a repeat was not active. Rule as the data show it: active = inhibition above about 50%; inactive = the rest.

SMILES | mHTT CaM bind | Pf apPOL inh
COc1ccc(/C=C2\N=C(c3ccc4c(c3)OCO4)OC2=O)cc1OC | 4 | -5
CC(=O)Nc1ccc(S(=O)(=O)N2CCCC(CNC(=O)c3ccccc3)C2)cc1 (stereo unspecified) | -1 | -3
Cc1ccc(CNC(=O)c2c[nH]n3c(=O)cc(CSc4ccc(Cl)cc4)nc23)cc1 | 65* | 47
O=[N+]([O-])c1ccccc1C1Oc2ccccc2C2CC(c3cccs3)=NN21 (stereo unspecified) | 20 | -7
CCN1c2ccccc2-n2cccc2C12CCN(C(=O)Nc1ccccc1C)CC2 | 4 | -2
O=C1Nc2ccc(Br)cc2/C1=C/c1ccc(O)cc1 | 100* | -29
Cc1ccc2ccccc2c1C[N+](C)(C)CC#Cc1ccccc1 | 77* | x
O=C(Nc1cccc(-c2nc3ccccc3[nH]2)c1)c1ccc([N+](=O)[O-])cc1 | 84*! | 2
Cc1ccc(C)c(NC(=O)c2[nH]c3cc(C)sc3c2CN(C)C)c1 | 11 | 6
CCOc1ccccc1CN1CCc2nc(Nc3cc(OC)ccc3OC)ncc2C1 | 63* | -4
COc1cccc(C2CC(c3cccc(C)c3)=NN2C(=O)CN2CCCC2)c1 (stereo unspecified) | 100* | 6
COc1ccc(C2Nc3ccc(Br)cc3C3C=CCC32)cc1[N+](=O)[O-] (stereo unspecified) | 86* | -9
Cc1ccc(/C=C2\C(=O)Nc3ccc(Br)cc32)cc1 | 43 | -9
Cc1nn(C)c2c(=O)n(CC(=O)NCc3cccc(C(F)(F)F)c3)ccc12 | -6 | 1
COc1ccc(CCNC(=O)N2c3ccccc3Sc3ccccc32)cc1OC | 21 | 7
COc1ccc(/C=C(\C#N)c2[nH]nc(N)c2C#N)cc1Br | 69* | 0
CCOc1ccc(CN(CCc2ccc3c(c2)OCO3)Cc2cc(OC)c(OC)c(OC)c2)cc1 | 11 | -5
Cc1ccc(NC(=O)CN2CCC(C(=O)Nc3nc4c(s3)CCCC4)CC2)c(C)c1 | 9 | -6
NS(=O)(=O)c1ccc(CCNC2CC(=O)N(c3ccc(F)cc3)C2=O)cc1 (stereo unspecified) | -8 | 14
O=C(Nc1c2c(nn1-c1ccc([N+](=O)[O-])cc1)CSC2)C1CCCC1 | 8 | 0
CN(Cc1ccc(F)cc1)Cc1cc(=O)n2[nH]c(-c3cccc(Cl)c3)cc2n1 | -2 | -20
CCOc1cc(/C=C2\C(=O)ON=C2C)cc(Cl)c1OCc1ccccc1F | 96* | -1
O=C(CCCc1ccccc1)N1CCCn2nc(-c3ccc(Cl)cc3)cc2C1 | 88* | 0
Cc1ccc(S(=O)(=O)N2CCCC(C)(C(=O)NCc3ccccc3C)C2)cc1C (stereo unspecified) | 77* | -4
CC(=O)Nc1ccc(NC(=O)c2ccccc2)cn1 | x | -2
SMILES | mHTT CaM bind | Pf apPOL inh
Cc1ccc(Cl)cc1NC(=O)C1CC(=O)N(c2cccc([N+](=O)[O-])c2)C1 (stereo unspecified) | 54* | -10
Cc1ccc(-c2nnc(N3CCC(C(=O)NCc4ccccc4)CC3)o2)cc1 | 6 | -2
COc1ccc(/C=C2\C(=O)Nc3ccc(Br)cc32)c(OC)c1OC | 100* | 4
N#C/C(=C\c1cn(Cc2ccccc2Cl)c2ccccc12)c1nn(CCO)c(N)c1C#N | 39 | -1
CN(Cc1ccco1)C(=O)C1c2ccccc2CC(=O)N1C (stereo unspecified) | -4 | 1
Cc1cccc(COC[C@H](CC(C)C)N2CCN(C(=O)c3ccc(C(F)(F)F)cc3)CCC2=O)c1 | 90* | -2
O=C1c2ccc(-c3nc4ccccc4o3)cc2C(=O)N1c1ccc([N+](=O)[O-])cc1 | 8 | -3
COc1ccc(/C=C2/SC(=Nc3cccc(C)c3)NC2=O)cc1OC | 37 | -5
CCCC1C(C#N)=C(N)SC(N)=C1C#N | 4 | -6
COc1ccc(OC)c(Nc2ncc3c(n2)CCN(Cc2cccc(OC)c2OC)C3)c1 | 47 | -3
C=CSc1sc(Cl)c(N2CCCCCC2)c1[N+](=O)[O-] | 43 | 6
CSc1ccccc1NC(=O)c1cn2c(n1)CCCC2 | 4 | -2
CC(C(=O)N1CCC(N2CCc3ccccc32)CC1)c1ccccc1 (stereo unspecified) | 68* | 4
NNc1nc(Nc2ccccc2)nc(N2CCOCC2)n1 | 98* | -1
O=C(O)c1ccc([N+](=O)[O-])c2c1NC(C1CC=CCC1)C1CC=CC21 (stereo unspecified) | 41 | 2
COc1ccc(/C=C2\C(C)=C(C#N)c3nc(N)c(C#N)c(C)c32)cc1Br | 20 | -5
COc1ccc(-c2nc(C)c3c(n2)N(Cc2cccs2)C(=O)C3)cc1 | 4 | -1
Cc1cccc(CS(=O)(=O)NCCCN2CCN(c3ccccc3)CC2)c1 | -9 | 5
Cc1ccc(CC(=O)Nc2cc(-c3ccccn3)no2)cc1 | -6 | -3

Assay outcomes from PubChem BioAssay.
